Experimental data: PMC5540273 (PLoS ONE, 2017)
Where “and” joins values, the source holds several entries; their conditions need not be identical. Equal entries are not always repeated. Where two headings read alike, the source gives them in different places.

Key:
WNK4 = settings: concentration: 1 μM, replicates: in singlicate; n = 1
YANK1 = tested on: T1, YANK1; settings: concentration: 1 μM, replicates: in singlicate, n = 1
T1 construct: gene STK32A

YANK2 = tested on: T2, YANK2; settings: concentration: 1 μM, replicates: in singlicate, n = 1
T2 construct: gene STK32B

YANK3 = tested on: T3, YANK3; settings: concentration: 1 μM, replicates: in singlicate, n = 1
T3 construct: gene STK32C

YES = tested on: T4, YES; settings: concentration: 1 μM, replicates: in singlicate; n = 1
T4 construct: gene YES1

YSK1 = tested on: T5, YSK1; settings: concentration: 1 μM, replicates: in singlicate; n = 1
T5 construct: gene STK25

YSK4 = tested on: T6, YSK4; settings: concentration: 1 μM, replicates: in singlicate, n = 1
T6 construct: gene MAP3K19

ZAK = settings: concentration: 1 μM, replicates: in singlicate, n = 1
ZAP70 = settings: concentration: 1 μM, replicates: in singlicate, n = 1
p38-alpha = tested on: T7, p38-alpha; settings: concentration: 1 μM, replicates: in singlicate, n = 1
T7 construct: gene MAPK14
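Note: KINOMEscan kinase panel screen.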

Compound	%Inh (WNK4) [%]	%Inh (YANK1; 1 µM)	%Inh (YANK2; 1 µM)	%Inh (YANK3; 1 µM)	%Inh (YES) [%]	%Inh (YSK1) [%]	%Inh (YSK4; 1 µM)	%Inh (ZAK; 1 µM)	%Inh (ZAP70; 1 µM)	%Inh (p38-alpha; 1 µM)	%Inh (YANK1) [%]	%Inh (YANK2) [%]	%Inh (YANK3) [%]	%Inh (YSK4) [%]	%Inh (ZAK) [%]	%Inh (ZAP70) [%]	%Inh (p38-alpha) [%]
COc1ccc(-c2nc3n(c2-c2ccncc2)CCC3)cc1 [SKF-104493]	17	0% and 10%	13% and 0%	0% and 4%	0	0	0% and 100%	0% and 8%	0% and 8%	80% and 97.8%	–	–	–	–	–	–	–
Cc1ccc(C)c(NC(=O)NCCNc2ccnc(Nc3ccc(F)cc3)n2)c1 [GSK1379878]	23	–	–	–	0	0	–	–	–	–	0	0	0	0	34	0	6
CS(=O)(=O)CCNCc1ccc(-c2ccc3ncnc(Nc4ccc(OCc5ccccc5)c(Cl)c4)c3c2)o1.Cl [GW574783]	22	–	–	–	1	0	–	–	–	–	0	24	8	2	0	0	0
CCc1nc(-c2cccc(C)c2)c(-c2ccnc(NC(=O)c3ccccc3)c2)s1	18	–	–	–	19	2	–	–	–	–	13	41	15	23	0	0	–
CS(=O)(=O)CCNCc1nc(-c2ccc3ncnc(Nc4ccc(OCc5cccc(F)c5)c(Cl)c4)c3c2)cs1.Cl [GW583340]	0	–	–	–	3	0	–	–	–	–	0	0	0	17	91.6	0	18
O=C(NCCCN1CCCC1=O)c1cnc(NCc2cc(Cl)ccc2Cl)nc1NC1CCNCC1	0	–	–	–	0	5	–	–	–	–	1	0	0	54	0	0	0
CCCc1ccc(S(=O)(=O)NC2CCN(c3ccnc(Nc4ccc(OC)cc4)n3)C2)cc1 (stereo not drawn) [GSK1379737]	45	–	–	–	5	0	–	–	–	–	0	0	16	30	8	0	10
CC(C)N1CCC(n2cnc(-c3ccc(F)cc3)c2-c2ccnc(N)n2)CC1 [SB-223132]	0	–	–	–	0	0	–	–	–	–	0	16	0	0	8	5	96.8
Nc1nc(-c2ccc3c(N)n[nH]c3c2)cc(N2CCC[C@@H](C(=O)Nc3ccccc3)C2)n1.O=C(O)C(F)(F)F.O=C(O)C(F)(F)F [GSK2288359]	0	–	–	–	0	5	–	–	–	–	4	0	0	9	3	0	0
COc1ccc(NC(=O)c2ccc(-c3cc(-c4nnc(C)o4)ccc3C)cc2)cc1 [GW595885]	34	–	–	–	16	0	–	–	–	–	16	7	0	34	2	0	97.7
COc1cc2ncnc(Nc3ccc(OCc4ccccc4Br)c(Cl)c3)c2cc1OC.Cl [GI261590]	52	–	–	–	31	0	–	–	–	–	0	0	21	33	33	19	63
O=C(c1ccc(-c2cc(-c3c[nH]nc3-c3ccccn3)ccn2)cc1)N1CCCC1 [GW792479]	14	–	–	–	0	0	–	–	–	–	0	13	0	0	28	2	7
Fc1ccc(Nc2nccc(-c3c(-c4ccc(Cl)cc4)nn4ncccc34)n2)cc1F [GW829058]	28	–	–	–	0	0	–	–	–	–	0	4	30	47	18	13	26
Nc1n[nH]c2nnc(-c3ccccc3)cc12 [SB-517389]	0	–	–	–	16	0	–	–	–	–	13	0	21	75	24	0	0
Cn1cc(-c2ccc3c(c2)CCN3C(=O)Cc2cccc(C(F)(F)F)c2)c2c(N)ncnc21 [GSK2606414]	0	–	–	–	0	0	–	–	–	–	10	0	19	34	0	0	0
COc1ccc(Nc2nccc(N3CCC(NC(=O)c4cccc(NC(C)=O)c4)C3)n2)cc1 (stereo not drawn) [GSK1379732]	100	–	–	–	0	11	–	–	–	–	22	0	20	5	10	0	30

Compound	%Inh (WNK4) [%]	%Inh (YANK1; 1 µM)	%Inh (YANK2; 1 µM)	%Inh (YANK3; 1 µM)	%Inh (YES) [%]	%Inh (YSK1) [%]	%Inh (YSK4; 1 µM)	%Inh (ZAK; 1 µM)	%Inh (ZAP70; 1 µM)	%Inh (p38-alpha; 1 µM)	%Inh (YANK1) [%]	%Inh (YANK2) [%]	%Inh (YANK3) [%]	%Inh (YSK4) [%]	%Inh (ZAK) [%]	%Inh (ZAP70) [%]	%Inh (p38-alpha) [%]
FC(F)(F)c1cc(Nc2nccc(-c3c(-c4ccc(Cl)cc4)nn4ncccc34)n2)ccc1Cl [GW829351]	0	–	–	–	0	0	–	–	–	–	0	0	4	0	0	0	43
CSc1nn2c(=O)cc(N3CCOCC3)nc2n1Cc1cccc(Cl)c1Cl [GSK2347225]	0	–	–	–	31	12	–	–	–	–	16	7	19	0	0	0	0
O=C(CCO)NCCn1ccc2ncnc(Nc3ccc(Oc4cccc(C(F)(F)F)c4)c(Cl)c3)c21	0	–	–	–	0	0	–	–	–	–	0	0	0	0	0	0	0
N#Cc1ccc(Oc2ccc(Nc3ncnc4cc[nH]c34)cc2Cl)cc1	19	–	–	–	0	0	–	–	–	–	19	22	0	20	18	0	19
COc1ccc(NC(=O)Nc2ccc(C)c(-c3ccc(C(=O)Nc4ccncc4)cc3)c2)cc1 [GSK1398475]	0	–	–	–	13	13	–	–	–	–	0	0	7	9	6	0	60
CNc1nccc(-c2c(-c3ccc(F)cc3)ncn2C2CCN(C)CC2)n1 [SB-222903]	9	–	–	–	0	0	–	–	–	–	0	17	6	7	0	0	98.6
FC(F)(F)c1ccc(-c2cc(-c3c[nH]nc3-c3ccccn3)ccn2)cc1 [GW599550]	42	–	–	–	6	20	–	–	–	–	98.8	10	0	28	24	0	28
O=C(Nc1ccccc1)Nc1ccc(Oc2ccc3nccn3n2)cc1	0	–	–	–	11	0	–	–	–	–	0	0	0	0	4	0	0
CCC(CC)(CC)n1cnc2c(N)ncnc21 [SKF-97620]	23	–	–	–	0	0	–	–	–	–	18	12	9	31	0	29	3
OCCOCCn1ccc2ncnc(Nc3ccc(Oc4cccc(Cl)c4)c(Cl)c3)c21	0	–	–	–	0	0	–	–	–	–	0	0	0	0	0	0	0
CC(=O)Nc1n[nH]c2ncc(-c3ccccc3)cc12 [SB-548492]	30	–	–	–	0	0	–	–	–	–	0	0	0	31	31	0	4
CNc1nccc(-c2c(-c3ccc(F)cc3)ncn2CCCN2CCOCC2)n1 [SB-222516]	0	–	–	–	0	0	–	–	–	–	0	0	0	7	6	5	13
Cc1cccc(-c2nc(Nc3ccc4[nH]nnc4c3)c3ccccc3n2)n1 [GW867587]	0	–	–	–	0	0	–	–	–	–	0	0	1	0	0	0	0
Oc1ccc2ncnc(Nc3ccc(OCc4ccccc4)cc3)c2c1 [GI262866]	14	–	–	–	0	0	–	–	–	–	0	0	15	7	18	0	0
c1ccc(-c2ccc3c(-c4ccnc(Nc5ccc6c(c5)OCCO6)n4)cnn3n2)cc1 [GW818941]	0	–	–	–	5	0	–	–	–	–	0	13	0	0	10	20	0
